Drawing on PubChem BioAssay (NCI), this text covers growth for 16 compounds.

Several values for one entry are separate records, joined by “and”; a condition that tells them apart may be missing. Equal values may be shown once. Compounds without any hit were thinned out: in the full panel of roughly 83,000, 20% have a hit.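 Step 1: grow cells in 96-well plates. Step 2: add test compound at a single concentration. Step 3: incubate 48 h. Step 4: record percent growth.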 Activity calls are given as the source filed them. Rule for the calls: active = growth percent below 10; inactive = the rest.

Among the test systems are HCT-15 colon; HT29 colon; SNB-75 CNS; SNB-19 CNS; U251 CNS; PC-3 prostate; SK-MEL-5 melanoma; UACC-62 melanoma; LOX IMVI melanoma; SK-MEL-28 melanoma.
Test in all cases: NCI-60 one-dose screen, 48 h (100 = growth as untreated, 0 = no growth, -100 = all killed)
Conditions in all cases: 10 µM unless noted

For `COc1ccc(CCN=Cc2ccc(Cl)cc2)cc1OC`, the growth in the experiment on HCT-15 colon was 106% (inactive); in the experiment with HT29 colon, 107% (inactive); in the experiment on SNB-75 CNS it was 127% (inactive); in the experiment with SNB-19 CNS, 101% (inactive); in the experiment on U251 CNS, 105% (inactive); in the experiment with PC-3 prostate it was 116% (inactive). For the same compound, the growth in the experiment with SK-MEL-5 melanoma is 107% (inactive); with UACC-62 melanoma, 107% (inactive); in the experiment with LOX IMVI melanoma, 95.8% (inactive); in the experiment with SK-MEL-28 melanoma, 121% (inactive).

Consider `O=C1c2cccnc2-c2ncccc21`, for which the growth in the experiment on HCT-15 colon was 111% [100 µM] (inactive); with HT29 colon it was 106% [100 µM] (inactive); in the experiment with SNB-75 CNS, 93.8% [100 µM] (inactive); in the experiment with SNB-19 CNS, 102% [100 µM] (inactive); with U251 CNS, 100% [100 µM] (inactive); in the experiment with PC-3 prostate, 96.4% [100 µM] (inactive). Also, the growth with SK-MEL-5 melanoma is 103% [100 µM] (inactive); in the experiment on UACC-62 melanoma it was 102% [100 µM] (inactive); in the experiment on LOX IMVI melanoma, 99.7% [100 µM] (inactive); with SK-MEL-28 melanoma, 119% [100 µM] (inactive).

On to `Cc1ccc(C(=O)c2ccc(C)cc2)cc1`, for which the growth was 99.8% (inactive) and 102% (inactive) in the experiment on HCT-15 colon; 95.4% (inactive) and 102% (inactive) in the experiment with HT29 colon; 86.4% (inactive) and 99.5% (inactive) with SNB-75 CNS; 86.9% (inactive) and 105% (inactive) in the experiment on SNB-19 CNS; 94.1% (inactive) and 105% (inactive) in the experiment on U251 CNS; 95.8% (inactive) and 92.5% (inactive) with PC-3 prostate. The growth in the experiment with SK-MEL-5 melanoma was 95.6% (inactive) and 100% (inactive); in the experiment on UACC-62 melanoma it was 92.7% (inactive) and 101% (inactive); with LOX IMVI melanoma, 100% (inactive) and 90.4% (inactive); in the experiment with SK-MEL-28 melanoma, 111% (inactive) and 106% (inactive).

Turning to `O=C(O)C(Cc1ccc(OS(=O)(=O)Cc2ccccc2)cc1)NS(=O)(=O)Cc1ccccc1` (stereo not given), the growth was 99.5% (inactive) and 108% (inactive) in the experiment with HCT-15 colon; 101% (inactive) and 119% (inactive) in the experiment with HT29 colon; 85.7% (inactive) and 94.9% (inactive) in the experiment with SNB-75 CNS; 96.6% (inactive) and 105% (inactive) in the experiment on SNB-19 CNS; 104% (inactive) in the experiment with U251 CNS; 123% (inactive) and 101% (inactive) with PC-3 prostate. Moreover, the growth in the experiment on SK-MEL-5 melanoma is 97.5% (inactive) and 108% (inactive); in the experiment with UACC-62 melanoma, 108% (inactive) and 97.9% (inactive); in the experiment on LOX IMVI melanoma it was 98% (inactive); in the experiment on SK-MEL-28 melanoma, 108% (inactive) and 116% (inactive).

With `CCc1ccc(OC(=O)CCl)cc1`, the growth in the experiment on HCT-15 colon is 107% (inactive); with HT29 colon, 107% (inactive); in the experiment with SNB-75 CNS, 89.7% (inactive); in the experiment on SNB-19 CNS, 108% (inactive); in the experiment on U251 CNS, 97% (inactive); in the experiment with PC-3 prostate, 98.3% (inactive). The growth was 105% (inactive) in the experiment on SK-MEL-5 melanoma, 106% (inactive) with UACC-62 melanoma, 93.3% (inactive) in the experiment on LOX IMVI melanoma and 98.4% (inactive) with SK-MEL-28 melanoma.

Take `CN(C)CC(CN(C)C)C(O)c1ccccc1` (stereo not given): the growth with HCT-15 colon is 99.3% (inactive); with HT29 colon it was 100% (inactive); in the experiment on SNB-75 CNS it was 94.5% (inactive); in the experiment on SNB-19 CNS it was 109% (inactive); in the experiment on U251 CNS, 99.5% (inactive); in the experiment on PC-3 prostate, 101% (inactive). For the same compound, the growth was 106% (inactive) in the experiment with SK-MEL-5 melanoma, 106% (inactive) with UACC-62 melanoma, 97.8% (inactive) in the experiment with LOX IMVI melanoma and 105% (inactive) in the experiment on SK-MEL-28 melanoma.

Take `CS(=O)(=O)OCC1NC(=O)C(COS(C)(=O)=O)NC1=O` (stereo not given): the growth is 91.8% (inactive) and 88.4% (inactive) in the experiment on HCT-15 colon; 85.6% (inactive) and 81.3% (inactive) in the experiment on HT29 colon; 56.5% (inactive) and 100% (inactive) in the experiment with SNB-75 CNS; 105% (inactive) and 110% (inactive) in the experiment with SNB-19 CNS; 95.9% (inactive) and 93.9% (inactive) in the experiment with U251 CNS; 88.3% (inactive) and 82.6% (inactive) in the experiment with PC-3 prostate. For the same compound, the growth with SK-MEL-5 melanoma was 96.5% (inactive) and 103% (inactive); in the experiment with UACC-62 melanoma, 101% (inactive) and 102% (inactive); in the experiment with LOX IMVI melanoma, 94.1% (inactive) and 90.5% (inactive); in the experiment with SK-MEL-28 melanoma, 115% (inactive) and 112% (inactive).

As to `CCCCC/C(C)=N\NC(N)=S`, the growth with HCT-15 colon is 79.4% (inactive); in the experiment on HT29 colon, 55.3% (inactive); in the experiment on SNB-75 CNS, 86.6% (inactive); with SNB-19 CNS, 105% (inactive); in the experiment with U251 CNS, 80.2% (inactive); with PC-3 prostate it was 89.4% (inactive). Moreover, the growth in the experiment with SK-MEL-5 melanoma was 90% (inactive); with UACC-62 melanoma it was 96.2% (inactive); in the experiment with LOX IMVI melanoma it was 95.6% (inactive); in the experiment on SK-MEL-28 melanoma, 94.2% (inactive).

For the compound `CCCCOC1NC(=O)NC(=O)C1(F)C(=O)OCC` (stereo not given), the growth with HCT-15 colon was 70% (inactive) and 48.2% (inactive); with HT29 colon, 74.1% (inactive) and 52.3% (inactive); in the experiment on SNB-75 CNS, 78% (inactive) and 81.8% (inactive); in the experiment with SNB-19 CNS, 101% (inactive) and 82.6% (inactive); with U251 CNS it was 91.6% (inactive); in the experiment on PC-3 prostate, 88.4% (inactive) and 85.6% (inactive). The growth with SK-MEL-5 melanoma was 81% (inactive) and 66.9% (inactive); with UACC-62 melanoma, 72% (inactive) and 52.8% (inactive); with LOX IMVI melanoma it was 73.5% (inactive) and 52.5% (inactive); with SK-MEL-28 melanoma it was 83.4% (inactive) and 70.7% (inactive).

In the case of `O=C(c1ccncc1)c1c(Cc2ccccc2)ccc2ccccc12`, the growth is 91.5% (inactive) with HCT-15 colon; 84.9% (inactive) in the experiment with HT29 colon; 90.4% (inactive) with SNB-75 CNS; 96.7% (inactive) in the experiment with SNB-19 CNS; 88.8% (inactive) in the experiment on U251 CNS; 83% (inactive) in the experiment on PC-3 prostate. For the same compound, the growth with SK-MEL-5 melanoma is 80.1% (inactive); in the experiment on UACC-62 melanoma it was 66.3% (inactive); in the experiment on LOX IMVI melanoma, 90.8% (inactive); with SK-MEL-28 melanoma, 90.2% (inactive).

Regarding `Clc1ccc(/C=C/c2ccc3ccccc3n2)cc1`, the growth in the experiment on HCT-15 colon is 26.6% (inactive) and 96.4% (inactive) and 81.7% (inactive); in the experiment with HT29 colon, 2.32% (active) and 79.3% (inactive) and 71.1% (inactive); in the experiment with SNB-75 CNS it was -21.1% (active) and 98.7% (inactive) and 88.1% (inactive); with SNB-19 CNS it was 42.2% (inactive) and 96.2% (inactive) and 98.8% (inactive); with U251 CNS, 16.3% (inactive) and 95.6% (inactive) and 87.1% (inactive); in the experiment with PC-3 prostate it was 31.3% (inactive) and 271% (inactive) and 92% (inactive). For the same compound, the growth is 24.4% (inactive) and 88.9% (inactive) and 81.9% (inactive) in the experiment with SK-MEL-5 melanoma; 43.1% (inactive) and 78.5% (inactive) and 75.8% (inactive) in the experiment with UACC-62 melanoma; 18.3% (inactive) and 83% (inactive) and 82.5% (inactive) in the experiment with LOX IMVI melanoma; 57.5% (inactive) and 166% (inactive) and 101% (inactive) in the experiment on SK-MEL-28 melanoma.

With `CC1(C)CC(=O)NC1=O`, the growth with HCT-15 colon was 110% (inactive); with HT29 colon it was 99.8% (inactive); in the experiment with SNB-75 CNS it was 82% (inactive); with SNB-19 CNS, 101% (inactive); in the experiment with U251 CNS, 101% (inactive); with PC-3 prostate, 104% (inactive). Also, the growth in the experiment with SK-MEL-5 melanoma was 100% (inactive); in the experiment with UACC-62 melanoma, 99.6% (inactive); in the experiment with LOX IMVI melanoma, 95.9% (inactive); in the experiment with SK-MEL-28 melanoma, 105% (inactive).

In the case of `CC1CCC(=O)N1c1ccc(N)cc1` (stereo not given), the growth in the experiment with HCT-15 colon was 108% (inactive); in the experiment with HT29 colon, 96.6% (inactive); in the experiment with SNB-75 CNS it was 97.4% (inactive); in the experiment on SNB-19 CNS it was 97.8% (inactive); in the experiment on U251 CNS, 97.3% (inactive); in the experiment on PC-3 prostate it was 94.4% (inactive). Also, the growth with SK-MEL-5 melanoma was 98.9% (inactive); in the experiment on UACC-62 melanoma, 100% (inactive); with LOX IMVI melanoma, 95.1% (inactive); in the experiment with SK-MEL-28 melanoma, 107% (inactive).

Take `C/C(CC(C)C)=N/NC(N)=S`: the growth with HCT-15 colon is 79.4% (inactive); in the experiment with HT29 colon, 56.1% (inactive); with SNB-75 CNS it was 99.3% (inactive); in the experiment with SNB-19 CNS, 107% (inactive); in the experiment with U251 CNS, 79.3% (inactive); in the experiment on PC-3 prostate, 93.4% (inactive). Also, the growth is 99.5% (inactive) in the experiment on SK-MEL-5 melanoma, 105% (inactive) in the experiment on UACC-62 melanoma, 95.4% (inactive) with LOX IMVI melanoma and 106% (inactive) with SK-MEL-28 melanoma.

As for `COc1ccc(S(=O)(=O)c2ccc(F)cc2)cc1`, the growth with HCT-15 colon was 95.6% (inactive); in the experiment with HT29 colon it was 106% (inactive); with SNB-75 CNS, 101% (inactive); with SNB-19 CNS, 93.1% (inactive); in the experiment with U251 CNS, 101% (inactive); in the experiment with PC-3 prostate, 94.1% (inactive). In addition, the growth with SK-MEL-5 melanoma is 106% (inactive); in the experiment with UACC-62 melanoma, 93.9% (inactive); in the experiment on LOX IMVI melanoma, 81.5% (inactive); in the experiment on SK-MEL-28 melanoma, 104% (inactive).

For `CNc1ccc(Cl)cc1S(=O)(=O)c1ccccc1[N+](=O)[O-]`, the growth in the experiment on HCT-15 colon is 105% (inactive) and 91.3% (inactive); in the experiment with HT29 colon, 101% (inactive) and 106% (inactive); in the experiment on SNB-75 CNS, 73.4% (inactive) and 11.4% (inactive); in the experiment on SNB-19 CNS, 110% (inactive) and 104% (inactive); in the experiment on U251 CNS, 84.3% (inactive) and 86.7% (inactive); in the experiment on PC-3 prostate, 91.9% (inactive) and 96.2% (inactive). For the same compound, the growth with SK-MEL-5 melanoma was 34.4% (inactive) and 95.6% (inactive); in the experiment on UACC-62 melanoma, 60.9% (inactive) and 69.8% (inactive); with LOX IMVI melanoma, 77.5% (inactive) and 81.4% (inactive); with SK-MEL-28 melanoma, 96.2% (inactive).
